Screens deposited in PubChem BioAssay by National Center for Advancing Translational Sciences (NCATS).
This is a sample that favours compounds with a hit; in the whole collection about 17% have one here.
ClpP mod = qHTS Assay for Activators of ClpP; purified B. subtilis ClpP, FRET peptide cleavage, 20 min; Potency, µM (titrated, usually from 57.5 µM); 340,000 tested, 1.9% active; ATP-dependent Clp protease proteolytic subunit (Bacillus subtilis (strain 168)), P80244; active = well fitted falling curve with a large enough effect; inconclusive = small, poorly fitted or top-dose-only effect; inactive = no such curve, though single readings can be large or run the other way; also: the source files actives as falling curves though it sought activators and does not explain the sign; nearly all actives have a fitted effect of over 65% in size
Target sequence (P80244 whole entry, looked up): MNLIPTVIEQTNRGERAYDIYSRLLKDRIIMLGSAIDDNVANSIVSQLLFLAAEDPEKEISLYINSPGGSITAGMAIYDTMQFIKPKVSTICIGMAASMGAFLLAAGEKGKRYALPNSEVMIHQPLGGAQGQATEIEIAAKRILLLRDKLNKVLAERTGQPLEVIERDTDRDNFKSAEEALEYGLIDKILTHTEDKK
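Purified B. subtilis ClpP, 10 microg/mL final in Tris/HCl pH8 with KCl, BSA, glycerol and Tween-20, cleaved an Abz/nitrotyrosine-quenched decapeptide. Fluorescence (ex 320, em 430) was read at 0 and 20 min at room temperature. Delta was normalized to 5.8 microM ADEP and DMSO/no-enzyme controls.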
TDP1 cell CPT = qHTS for Inhibitors of human tyrosyl-DNA phosphodiesterase 1 (TDP1): qHTS in cells in presence of CPT; chicken DT40 Tdp1-/-;hTDP1 cells + 20 nM CPT, ATP luminescence, 48 h; Potency, µM (series often up to 46.2 µM), actives largely listed as inhibitors; 420,000 tested, 12% active; AID 686979, 2013; also: nearly all actives have a fitted effect of over 55% in size
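Chicken DT40 Tdp1-/- cells stably complemented with human TDP1 were seeded at 400 cells/well in medium containing 20 nM camptothecin, exposed to pin-transferred compounds, and grown at 37 °C for at least 48 hr. Viability was read as ATP luminescence.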
TDP1 inh = qHTS Assay for Inhibitors of Tyrosyl-DNA Phosphodiesterase (TDP1); 350,000 tested, 0.28% active; recombinant TDP1, AlphaScreen DNA substrate cleavage; Tyrosyl-DNA phosphodiesterase 1 (Homo sapiens), Q9NUW8; Potency, µM (doses to about 130 µM), hits mostly inhibitors; AID 485290, 2010; also: nearly all actives have a fitted effect of over 40% in size
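Here, a 5' biotin and 3' phosphotyrosine-FITC DNA oligonucleotide reports Tdp1 activity: intact substrate bridges AlphaScreen beads, while cleavage leaves a 3' phosphate and drops signal. All incubations at room temperature.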
DT40 TDP1 no CPT = qHTS for Inhibitors of human tyrosyl-DNA phosphodiesterase 1 (TDP1): qHTS in cells in absence of CPT; AID 686978, 2013; Potency, µM (titrated, usually from 46.2 µM), actives largely listed as inhibitors; DT40 Tdp1-/- hTDP1 cells, no CPT, ATP luminescence, 48 h; 420,000 tested, 15% active; also: nearly all actives have a fitted effect of over 55% in size
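Compound effects on proliferation are scored in DT40 Tdp1-/-;hTDP1 cells in the absence of CPT. ATP levels (CellTiter-Glo luminescence) are recorded after a ≥48 hr, 37 °C incubation.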
Hits are given with their value; 0 = inactive; ? = inconclusive; - = no result shown; ! = repeats disagree; [ ] = dose if it differs, or a comment. Unless noted, calls follow the shape of the dose curve; as a rule, active = well fitted curve in the direction sought with a large enough effect; inconclusive = small, poorly fitted or top-dose-only effect, or another doubt; inactive = no such curve, though single readings can be large; an effect the other way counts as inactive or inconclusive.

SMILES	ClpP mod	TDP1 cell CPT	TDP1 inh	DT40 TDP1 no CPT
CCc1nc2c(OCCC3CCCCC3)cccn2c1N(C)C(=O)c1ccncc1	0	16µM	-	15µM
O=C(CCCCCn1c(=O)[nH]c2ccccc2c1=O)N1CCN(c2ccc(Cl)cc2)CC1	?	?	0	?
CC(C)Oc1ccc(CC2CCC(=O)N(C)C2=O)cc1 (stereo not given)	0	0	0	0
COc1ccc(N(CC(=O)Nc2cccc(C(C)=O)c2)S(=O)(=O)c2ccccc2)c(OC)c1	0	7.31µM	0	6.51µM
C=Nc1ccc(/C=C/c2ccnc3ccccc23)cc1	0	22µM	-	11µM
CC(C)C1C(=O)N(Cc2cn(CCC3OCCO3)nn2)CCS(=O)(=O)N1Cc1ccc(-c2ccncc2)cc1 (stereo not given)	0	0	-	0
COc1ccc(CCNC(=O)CN2CCN(c3cccc(C(F)(F)F)c3)CC2)cc1	0	?	0	?
COc1ccc(C2=NCC(CSc3nnc(-c4ccc5c(c4)OCO5)o3)S2)cc1 (stereo not given)	0	?	0	?
CCOc1ccc(C(=O)CC(C(=O)O)N2CCN(Cc3ccccc3)CC2)cc1 (stereo not given)	0	20.6µM	0	3.66µM
Cc1cc(C)nc(NC(=O)CCCC(=O)O)c1	0	0	0	0
CCN(CC)Cc1cc(Nc2c3ccccc3nc3c4ccccc4n(C)c23)cc(CN(CC)CC)c1O	0	2.59µM	-	5.8µM
CCC(=O)N1CCc2cc(S(=O)(=O)NC(CC(C)C)C(=O)NCc3ccc(C)cc3)ccc21 (stereo not given)	0	?	0	0
OC(CN1C2=NCCCN2c2ccccc21)c1ccc2c(c1)OCO2 (stereo not given)	0	0	0	0
C=CCOc1ccc(C2c3c(oc4ccccc4c3=O)C(=O)N2CCCN2CCOCC2)cc1 (stereo not given)	0	0	0	0
C=C(c1ccc(O)cc1)c1ccc(O)cc1	0	0	0	?
CC1(C(=O)Nc2ncc(Cc3ccc(Br)cc3)s2)Cc2ccccc2C(=O)O1 (stereo not given)	0	23µM	0	23µM
COc1cc(OC)c2c(-c3ccccc3)cc(=O)oc2c1C(CCN1CCCCC1)c1ccc(N(C)C)cc1 (stereo not given)	0	10µM	0	15µM
O=C(NC(Cc1ccccc1)C(=O)O)/C(=C/c1ccc([N+](=O)[O-])cc1)NC(=O)c1ccco1 (stereo not given)	-	0	0	0
CCCCOc1ccc(-c2nnc(-c3cc[n+](C)cc3)o2)cc1	-	0	0	?
COc1ccc(-c2noc(CSc3nnc(-c4ccc(Cl)cc4)n3C)n2)cc1OC	0	?	0	16µM
Cc1cccc(C(=O)c2cnc3ccccc3c2-c2ccccc2)c1	0	15µM	0	26µM
O=C(CSc1nc2ccccc2nc1Cc1ccc(Cl)cc1)N1CCN(c2ccccc2)CC1	0	0	0	?
CCOc1ccc(-c2nc(CSCC(=O)NCCN3CCOCC3)c(C)o2)cc1	32µM	0	0	0
Cc1cc(N2CCOCC2)nc2ccc(Cl)cc12	-	0	-	?
COc1ccc2c(c1)c1c(c(=O)n(-c3cccc(C)c3)c(=O)n1CC(=O)Nc1c(C)cc(C)cc1C)n2C	0	0	0	0
SMILES	ClpP mod	TDP1 cell CPT	TDP1 inh	DT40 TDP1 no CPT
COc1cccc(CNC(=O)C2CCN(S(=O)(=O)c3ccc(Br)s3)CC2)c1	-	0	0	0
CCN(C(=O)C1CCN(S(=O)(=O)c2ccc3c(c2)CCCN3C(=O)C2CCC2)CC1)c1cccc(C)c1	0	16µM	0	18µM
CC(Oc1ccc2cc(-c3ccccc3)c(=O)oc2c1)C(=O)NCC1CCC(C(=O)O)CC1 (stereo not given)	0	0	-	0
CCOc1ccc(CNC(=O)Cn2nc(C)n3cccc3c2=O)cc1	0	0	0	0
CCN(c1cccc(C)c1)S(=O)(=O)c1ccc(-n2cccn2)cc1	0	?	0	?
COc1ccc(COCC(O)CN2CCN(S(=O)(=O)c3ccc(C(C)C)cc3)CC2)cc1 (stereo not given)	0	26µM	0	21µM
O=C(CC(SCCO)c1ccc([N+](=O)[O-])cc1)c1ccco1 (stereo not given)	0	0	0	14.6µM
O=C(Nc1ccc2nc(SCC(=O)N3CCOCC3)sc2c1)c1ccc(Br)cc1	0	?	0	2.31µM
Cc1ccc(OC(=S)Nc2ccccc2)c(C)c1	0	?	0	16µM
COc1ccccc1C(=O)NC(=O)CSc1nc(C)cs1	28µM	0	0[0.505 µM]	0
NS(=O)(=O)c1ccc(S(=O)(=O)N2CCN(c3nc(-c4cccs4)nc4ccccc34)CC2)cc1	?	?	0	?
CCOC(=O)N1CCN(C(=O)c2cn(CCOC)c(=O)c3c2c2ccccc2n3C)CC1	14µM	0	0	0
CCOC(=O)C1CCCN(C2=C(NS(=O)(=O)c3ccc(Br)cc3)C(=O)c3ccccc3C2=O)C1 (stereo not given)	0	18.4µM	0	16.4µM
O=C(NCCCN1CCCC1=O)c1cccc(S(=O)(=O)N2CCN(c3ccccc3)CC2)c1	15.8µM	0	0	0
Nc1nc(N)c(C=Nc2ccc(Br)cc2)c(Nc2ccc(Br)cc2)n1	0	15µM	0	13µM
CSc1ncccc1C(=O)Nc1ccc2nc(C)sc2c1	0	0	-	0
CCOC(=O)c1c(S(=O)(=O)NCC(=O)Nc2cc(C)ccc2OC)c(C)n(C)c1C	0	0	0	?
COc1ccccc1NC(=O)CCn1c(=O)c2cccn2c2ccccc21	0	?	0	23µM
CCOc1cccc2sc(NC(=O)c3ccc(S(=O)(=O)N4CCCCC4C)cc3)nc12 (stereo not given)	?	?	0	?
CCCn1cc(S(=O)(=O)c2ccc(C)c(C)c2)c(=O)c2cc(F)c(N3CCCCC3)cc21	0	?	0	?
CC1(C(=O)NS(=O)(=O)c2ccccc2C(F)(F)F)CCN1C(=O)C1CCCCC1 (stereo not given)	0	0	-	0
COc1ccc(N2CCN(C(=O)c3cc4c(=O)n(Cc5ccccc5)ccc4nc3C)CC2)cc1	0	?	0	?
COc1ccc(-c2cc(OC(=O)c3ccccc3)c3c(C)oc(C)c3c(=O)c2)cc1OC	0	?	0	?
N#Cc1c(C(F)(F)F)cc(-c2cccs2)nc1SCC(=O)Nc1ccccc1F	?	0	0[12.3 µM]	?
O=C(Nc1ccc(Cl)c(-c2nc3cc(Cl)ccc3o2)c1)c1cc2ccccc2o1	?	?	0[12.3 µM]	?
CCOc1ccc(-c2nnc(-c3ccccc3)o2)cc1	28.2µM	0	0	?
